# Data as given in publication PMC7862700, “An all-to-all approach to the identification of sequence-specific readers for epigenetic DNA modifications on cytosine”.
# What was measured:
# Assay in all cases: DAPPL (digital affinity profiling via proximity ligation, sequencing); 10 mM Tris-HCl pH 7.5, 50 mM NaCl, 1 mM DTT, 4% glycerol, room temperature, 30 min; GST-TFs on glutathione beads, 16-mer random dsDNA library, 0.1% formaldehyde crosslink after washing; high values mean tight binding
# FEV = biological target: T1, FEV (Homo sapiens, UniProt Q99581 1-238); conditions: protein: recombinant; tags: N-terminal GST; dsDNA, one strand shown
# T1 sequence: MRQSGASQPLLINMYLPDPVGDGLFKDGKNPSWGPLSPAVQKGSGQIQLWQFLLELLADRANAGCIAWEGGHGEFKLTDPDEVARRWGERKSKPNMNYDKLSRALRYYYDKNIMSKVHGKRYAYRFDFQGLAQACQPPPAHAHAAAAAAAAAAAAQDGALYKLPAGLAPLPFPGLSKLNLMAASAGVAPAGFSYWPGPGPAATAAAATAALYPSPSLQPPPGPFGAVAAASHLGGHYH
# How it was run: (§1)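 After expression in yeast as GST fusions, human transcription factors were bound to glutathione beads, DNA-barcoded and mixed with a tag-only sample. The pools were incubated with 200 nmole of a 16-mer random double-stranded DNA library in Tris/NaCl/DTT/glycerol buffer (30 min, room temperature), washed and crosslinked with 0.1% formaldehyde. Proximity ligation with BsaI/T4 ligase ran for 1 h at 37 °C, before PCR amplification and sequencing on an Illumina NextSeq500. Binding signal is a hexamer's read frequency for a factor divided by its frequency for the tag-only sample.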
# ETV5 = ETV5 (Homo sapiens, UniProt P41161 1-510); conditions: protein: recombinant; tags: N-terminal GST; dsDNA, one strand shown
# ETV5, sequence (P41161 whole entry): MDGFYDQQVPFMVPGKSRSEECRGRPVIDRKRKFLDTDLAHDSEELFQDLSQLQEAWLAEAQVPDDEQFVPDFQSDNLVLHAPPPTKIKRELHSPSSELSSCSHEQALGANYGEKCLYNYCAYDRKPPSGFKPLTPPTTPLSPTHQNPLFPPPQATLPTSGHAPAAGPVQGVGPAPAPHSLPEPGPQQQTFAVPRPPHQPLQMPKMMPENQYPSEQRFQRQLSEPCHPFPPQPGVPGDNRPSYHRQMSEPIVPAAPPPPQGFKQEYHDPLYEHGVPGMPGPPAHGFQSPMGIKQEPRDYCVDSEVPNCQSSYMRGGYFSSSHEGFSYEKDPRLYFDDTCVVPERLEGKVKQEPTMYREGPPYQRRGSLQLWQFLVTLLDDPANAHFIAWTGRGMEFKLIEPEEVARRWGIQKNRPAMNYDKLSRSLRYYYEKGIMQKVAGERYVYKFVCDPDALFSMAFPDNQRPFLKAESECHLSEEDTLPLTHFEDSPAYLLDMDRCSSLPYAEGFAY
# How it was run: as §1
# HSF1 = HSF1 (Homo sapiens, UniProt Q00613 1-529); conditions: protein: recombinant; tags: N-terminal GST; chain copies: 3; dsDNA, one strand shown
# HSF1, sequence (Q00613 whole entry): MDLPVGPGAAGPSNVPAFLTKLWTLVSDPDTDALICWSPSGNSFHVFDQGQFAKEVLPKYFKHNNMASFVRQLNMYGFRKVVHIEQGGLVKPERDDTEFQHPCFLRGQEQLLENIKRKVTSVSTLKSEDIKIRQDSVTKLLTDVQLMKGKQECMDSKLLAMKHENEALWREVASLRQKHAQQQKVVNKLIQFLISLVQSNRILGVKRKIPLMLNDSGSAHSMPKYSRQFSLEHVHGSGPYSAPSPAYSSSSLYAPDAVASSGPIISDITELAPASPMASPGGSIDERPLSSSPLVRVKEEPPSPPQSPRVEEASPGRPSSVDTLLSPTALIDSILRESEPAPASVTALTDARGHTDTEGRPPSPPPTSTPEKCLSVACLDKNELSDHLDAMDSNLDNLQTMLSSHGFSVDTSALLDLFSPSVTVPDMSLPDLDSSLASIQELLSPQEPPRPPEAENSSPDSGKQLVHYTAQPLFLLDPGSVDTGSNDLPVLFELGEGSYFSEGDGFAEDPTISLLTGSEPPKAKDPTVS
# How it was run: as §1
# SPIC = biological target: T2, SPIC (Homo sapiens, UniProt Q8N5J4 1-248); conditions: protein: recombinant; tags: N-terminal GST; dsDNA, one strand shown
# T2 sequence: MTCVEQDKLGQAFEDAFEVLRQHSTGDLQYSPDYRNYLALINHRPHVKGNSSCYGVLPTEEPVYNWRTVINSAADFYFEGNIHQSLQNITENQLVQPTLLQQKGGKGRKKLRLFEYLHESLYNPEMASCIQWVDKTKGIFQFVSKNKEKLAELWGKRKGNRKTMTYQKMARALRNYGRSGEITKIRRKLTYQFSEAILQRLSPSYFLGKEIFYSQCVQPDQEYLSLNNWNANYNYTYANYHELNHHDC
# How it was run: as §1
# ELF4 = ELF4 (Homo sapiens, UniProt Q99607 1-663); conditions: protein: recombinant; tags: N-terminal GST; dsDNA, one strand shown
# ELF4, sequence (Q99607 whole entry): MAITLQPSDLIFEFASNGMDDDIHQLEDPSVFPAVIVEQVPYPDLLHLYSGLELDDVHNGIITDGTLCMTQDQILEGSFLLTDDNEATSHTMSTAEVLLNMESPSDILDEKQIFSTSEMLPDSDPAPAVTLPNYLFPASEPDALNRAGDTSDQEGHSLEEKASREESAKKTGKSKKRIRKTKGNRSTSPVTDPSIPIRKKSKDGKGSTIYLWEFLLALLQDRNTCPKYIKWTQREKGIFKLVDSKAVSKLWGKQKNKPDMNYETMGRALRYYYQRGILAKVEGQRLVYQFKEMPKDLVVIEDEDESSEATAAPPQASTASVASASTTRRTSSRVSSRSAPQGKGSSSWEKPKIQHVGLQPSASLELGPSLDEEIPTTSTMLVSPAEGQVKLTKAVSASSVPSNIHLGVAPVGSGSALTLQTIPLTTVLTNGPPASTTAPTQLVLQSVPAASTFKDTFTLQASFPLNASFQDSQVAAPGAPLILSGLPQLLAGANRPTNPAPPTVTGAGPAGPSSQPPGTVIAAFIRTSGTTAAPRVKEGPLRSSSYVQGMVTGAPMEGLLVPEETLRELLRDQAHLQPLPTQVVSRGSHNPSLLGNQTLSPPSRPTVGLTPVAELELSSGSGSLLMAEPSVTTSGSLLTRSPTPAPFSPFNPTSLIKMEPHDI
# How it was run: as §1
# ELK4 = biological target: T3, ELK4 (Homo sapiens, UniProt P28324-2 1-405); conditions: protein: recombinant; tags: N-terminal GST; dsDNA, one strand shown
# T3 sequence: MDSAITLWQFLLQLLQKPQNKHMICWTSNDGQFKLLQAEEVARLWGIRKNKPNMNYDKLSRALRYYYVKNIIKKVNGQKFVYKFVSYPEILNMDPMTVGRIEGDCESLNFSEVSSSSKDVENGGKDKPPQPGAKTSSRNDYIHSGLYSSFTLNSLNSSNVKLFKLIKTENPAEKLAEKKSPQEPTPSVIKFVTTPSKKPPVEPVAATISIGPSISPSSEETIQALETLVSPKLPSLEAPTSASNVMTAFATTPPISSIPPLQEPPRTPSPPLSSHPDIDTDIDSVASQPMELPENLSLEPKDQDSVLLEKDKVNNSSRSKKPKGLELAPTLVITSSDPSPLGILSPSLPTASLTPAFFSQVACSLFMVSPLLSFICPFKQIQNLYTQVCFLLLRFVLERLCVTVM
# How it was run: as §1
# ETV2 = biological target: T4, ETV2 (Homo sapiens, UniProt O00321 1-342); conditions: protein: recombinant; tags: N-terminal GST; dsDNA, one strand shown
# T4 sequence: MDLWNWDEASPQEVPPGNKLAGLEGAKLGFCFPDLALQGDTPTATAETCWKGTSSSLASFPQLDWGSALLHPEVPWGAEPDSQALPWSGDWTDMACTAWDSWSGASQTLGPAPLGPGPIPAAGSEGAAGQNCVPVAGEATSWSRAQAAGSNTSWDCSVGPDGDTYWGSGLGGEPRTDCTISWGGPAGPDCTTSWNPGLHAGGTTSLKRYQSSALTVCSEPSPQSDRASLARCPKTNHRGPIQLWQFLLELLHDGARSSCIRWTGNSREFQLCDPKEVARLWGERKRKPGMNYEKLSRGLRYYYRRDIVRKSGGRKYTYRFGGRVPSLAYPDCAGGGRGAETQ
# How it was run: as §1
# ELF3 = biological target: T5, ELF3 (Homo sapiens, UniProt P78545 1-371); conditions: protein: recombinant; tags: N-terminal GST; dsDNA, one strand shown
# T5 sequence: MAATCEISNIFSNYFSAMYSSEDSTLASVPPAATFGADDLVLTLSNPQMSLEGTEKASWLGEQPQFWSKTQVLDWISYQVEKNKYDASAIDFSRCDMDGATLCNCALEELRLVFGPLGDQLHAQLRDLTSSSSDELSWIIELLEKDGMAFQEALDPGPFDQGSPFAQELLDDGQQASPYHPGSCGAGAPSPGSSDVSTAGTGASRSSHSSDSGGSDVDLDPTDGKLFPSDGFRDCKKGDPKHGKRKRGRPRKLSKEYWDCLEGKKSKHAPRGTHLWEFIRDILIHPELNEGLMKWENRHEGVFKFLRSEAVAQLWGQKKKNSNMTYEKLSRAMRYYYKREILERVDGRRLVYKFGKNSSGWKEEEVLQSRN
# How it was run: as §1
# CRX = CRX (Homo sapiens, UniProt O43186 1-299); conditions: protein: recombinant; tags: N-terminal GST; dsDNA, one strand shown
# CRX, sequence (O43186 whole entry): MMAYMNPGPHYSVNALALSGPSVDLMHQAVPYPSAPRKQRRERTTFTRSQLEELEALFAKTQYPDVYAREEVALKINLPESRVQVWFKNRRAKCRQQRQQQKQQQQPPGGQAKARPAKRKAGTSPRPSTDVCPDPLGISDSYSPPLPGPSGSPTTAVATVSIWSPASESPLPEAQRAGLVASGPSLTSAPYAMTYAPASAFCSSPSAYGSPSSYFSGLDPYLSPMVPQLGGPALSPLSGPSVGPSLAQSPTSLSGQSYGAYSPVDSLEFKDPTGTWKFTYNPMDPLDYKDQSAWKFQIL
# How it was run: as §1
# ETV1 = ETV1 (Homo sapiens, UniProt P50549 1-477); conditions: protein: recombinant; tags: N-terminal GST; dsDNA, one strand shown
# ETV1, sequence (P50549 whole entry): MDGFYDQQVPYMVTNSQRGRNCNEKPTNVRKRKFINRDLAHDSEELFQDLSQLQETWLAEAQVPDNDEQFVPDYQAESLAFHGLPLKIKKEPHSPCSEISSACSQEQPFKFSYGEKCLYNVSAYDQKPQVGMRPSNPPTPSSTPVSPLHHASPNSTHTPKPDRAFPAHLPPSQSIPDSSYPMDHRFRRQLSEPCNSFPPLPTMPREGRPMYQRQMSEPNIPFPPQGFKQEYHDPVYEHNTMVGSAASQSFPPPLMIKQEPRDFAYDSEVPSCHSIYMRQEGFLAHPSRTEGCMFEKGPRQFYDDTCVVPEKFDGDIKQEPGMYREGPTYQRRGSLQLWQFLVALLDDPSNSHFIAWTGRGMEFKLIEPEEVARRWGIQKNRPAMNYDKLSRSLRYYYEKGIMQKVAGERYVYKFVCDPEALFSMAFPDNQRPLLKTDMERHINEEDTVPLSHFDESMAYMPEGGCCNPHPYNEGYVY
# How it was run: as §1
# ERF = biological target: T6, ERF (Homo sapiens, UniProt P50548 1-548); conditions: protein: recombinant; tags: N-terminal GST; dsDNA, one strand shown
# T6 sequence: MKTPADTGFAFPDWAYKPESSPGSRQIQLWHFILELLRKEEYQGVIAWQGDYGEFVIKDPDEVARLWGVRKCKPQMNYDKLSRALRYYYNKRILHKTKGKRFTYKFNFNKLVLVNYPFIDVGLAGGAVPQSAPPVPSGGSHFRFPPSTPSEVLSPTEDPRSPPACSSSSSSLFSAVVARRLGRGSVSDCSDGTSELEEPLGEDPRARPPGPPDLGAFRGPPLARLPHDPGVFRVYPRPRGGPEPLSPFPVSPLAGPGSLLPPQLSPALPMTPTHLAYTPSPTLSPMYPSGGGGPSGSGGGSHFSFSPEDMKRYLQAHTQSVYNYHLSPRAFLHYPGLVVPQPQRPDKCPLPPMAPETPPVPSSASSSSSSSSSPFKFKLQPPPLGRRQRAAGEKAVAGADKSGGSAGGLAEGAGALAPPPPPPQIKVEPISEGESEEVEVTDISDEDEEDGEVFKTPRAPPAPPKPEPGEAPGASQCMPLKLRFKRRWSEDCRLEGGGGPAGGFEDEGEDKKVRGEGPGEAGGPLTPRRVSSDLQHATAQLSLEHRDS
# How it was run: as §1
# ETV3L = biological target: T7, ETV3L (Homo sapiens, UniProt Q6ZN32 1-361); conditions: protein: recombinant; tags: N-terminal GST; dsDNA, one strand shown
# T7 sequence: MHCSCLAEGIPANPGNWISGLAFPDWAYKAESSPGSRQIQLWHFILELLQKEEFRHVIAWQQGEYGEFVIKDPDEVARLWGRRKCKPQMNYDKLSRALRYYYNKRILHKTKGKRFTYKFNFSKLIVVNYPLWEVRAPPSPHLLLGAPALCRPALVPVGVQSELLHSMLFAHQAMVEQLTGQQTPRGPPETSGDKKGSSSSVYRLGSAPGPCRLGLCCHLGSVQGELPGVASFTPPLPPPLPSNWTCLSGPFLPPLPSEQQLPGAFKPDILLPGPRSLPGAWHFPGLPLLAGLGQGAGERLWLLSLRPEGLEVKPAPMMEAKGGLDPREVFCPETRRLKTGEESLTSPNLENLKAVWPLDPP
# How it was run: as §1
# ETS2 = biological target: T8, ETS2 (Homo sapiens, UniProt P15036 1-469); conditions: protein: recombinant; tags: N-terminal GST; dsDNA, one strand shown
# T8 sequence: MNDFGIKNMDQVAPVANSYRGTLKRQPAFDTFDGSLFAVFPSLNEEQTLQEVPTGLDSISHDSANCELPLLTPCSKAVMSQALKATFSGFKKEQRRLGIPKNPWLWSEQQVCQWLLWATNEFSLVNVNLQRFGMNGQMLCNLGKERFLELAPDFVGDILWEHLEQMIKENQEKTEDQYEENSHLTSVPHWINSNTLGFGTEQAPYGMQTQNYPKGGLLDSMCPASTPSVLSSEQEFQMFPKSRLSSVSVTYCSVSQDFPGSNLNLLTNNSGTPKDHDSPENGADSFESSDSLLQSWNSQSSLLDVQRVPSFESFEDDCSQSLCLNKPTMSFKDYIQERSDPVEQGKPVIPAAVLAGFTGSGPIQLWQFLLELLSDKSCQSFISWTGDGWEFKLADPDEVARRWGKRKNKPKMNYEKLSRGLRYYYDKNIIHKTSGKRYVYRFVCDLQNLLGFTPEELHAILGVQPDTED
# How it was run: as §1
# SPDEF = biological target: T9, SPDEF (Homo sapiens, UniProt O95238 1-335); conditions: protein: recombinant; tags: N-terminal GST; dsDNA, one strand shown
# T9 sequence: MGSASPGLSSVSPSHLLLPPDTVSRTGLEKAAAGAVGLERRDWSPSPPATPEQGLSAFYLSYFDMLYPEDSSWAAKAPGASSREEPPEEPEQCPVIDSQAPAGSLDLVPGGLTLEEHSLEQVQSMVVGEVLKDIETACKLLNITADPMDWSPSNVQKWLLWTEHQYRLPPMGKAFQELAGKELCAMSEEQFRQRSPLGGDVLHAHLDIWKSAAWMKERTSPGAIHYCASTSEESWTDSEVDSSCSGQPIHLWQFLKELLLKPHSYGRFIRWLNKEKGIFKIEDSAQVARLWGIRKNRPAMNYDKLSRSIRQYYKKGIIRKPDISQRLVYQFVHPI
# How it was run: as §1
# ETV7 = biological target: T10, ETV7 (Homo sapiens, UniProt Q9Y603 1-341); conditions: protein: recombinant; tags: N-terminal GST; dsDNA, one strand shown
# T10 sequence: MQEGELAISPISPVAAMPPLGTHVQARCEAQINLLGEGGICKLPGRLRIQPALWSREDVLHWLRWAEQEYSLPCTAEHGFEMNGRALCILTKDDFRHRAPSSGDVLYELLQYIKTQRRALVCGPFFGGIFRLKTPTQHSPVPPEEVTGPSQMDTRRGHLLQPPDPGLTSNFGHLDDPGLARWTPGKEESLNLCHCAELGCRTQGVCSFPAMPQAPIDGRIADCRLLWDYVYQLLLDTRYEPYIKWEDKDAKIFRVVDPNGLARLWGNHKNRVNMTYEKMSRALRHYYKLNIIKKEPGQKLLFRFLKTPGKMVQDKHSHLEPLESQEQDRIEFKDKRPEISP
# How it was run: as §1
# ELF5 = biological target: T11, ELF5 (Homo sapiens, UniProt Q9UKW6-2 1-255); conditions: protein: recombinant; tags: N-terminal GST; dsDNA, one strand shown
# T11 sequence: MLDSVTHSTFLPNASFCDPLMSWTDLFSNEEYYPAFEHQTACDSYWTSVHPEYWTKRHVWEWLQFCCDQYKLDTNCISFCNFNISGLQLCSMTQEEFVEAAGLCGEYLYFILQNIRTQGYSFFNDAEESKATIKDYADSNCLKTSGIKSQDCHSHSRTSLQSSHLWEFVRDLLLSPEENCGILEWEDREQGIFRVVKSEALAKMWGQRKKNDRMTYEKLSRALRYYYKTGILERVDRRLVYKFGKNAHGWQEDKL
# How it was run: as §1
# ETV3 = biological target: T12, ETV3 (Homo sapiens, UniProt P41162-2 1-143); conditions: protein: recombinant; tags: N-terminal GST; dsDNA, one strand shown
# T12 sequence: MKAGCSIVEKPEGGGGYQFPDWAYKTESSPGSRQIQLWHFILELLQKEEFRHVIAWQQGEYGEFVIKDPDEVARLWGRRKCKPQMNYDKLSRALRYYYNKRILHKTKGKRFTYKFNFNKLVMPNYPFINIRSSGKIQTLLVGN
# How it was run: as §1
# ETV6 = ETV6 (Homo sapiens, UniProt P41212 1-452); conditions: protein: recombinant; tags: N-terminal GST; dsDNA, one strand shown
# ETV6, sequence (P41212 whole entry): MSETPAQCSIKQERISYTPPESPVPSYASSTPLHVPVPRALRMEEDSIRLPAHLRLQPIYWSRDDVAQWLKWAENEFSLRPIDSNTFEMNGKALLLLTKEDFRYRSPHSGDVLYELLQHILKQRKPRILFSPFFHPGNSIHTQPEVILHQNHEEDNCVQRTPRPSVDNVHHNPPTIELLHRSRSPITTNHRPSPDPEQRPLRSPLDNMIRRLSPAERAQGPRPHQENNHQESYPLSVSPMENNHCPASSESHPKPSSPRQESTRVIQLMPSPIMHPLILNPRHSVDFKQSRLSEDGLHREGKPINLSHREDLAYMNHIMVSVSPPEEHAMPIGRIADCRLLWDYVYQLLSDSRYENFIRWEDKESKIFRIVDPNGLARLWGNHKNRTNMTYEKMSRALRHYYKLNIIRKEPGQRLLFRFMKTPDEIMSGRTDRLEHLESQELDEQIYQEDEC
# How it was run: as §1
sequence,measurement,setting,value
GTTTCT,binding signal,FEV,"1.16 fold enrichment (6-mer frequency, TF over GST control)"
same,binding signal,ETV5,"1.24 fold enrichment (6-mer frequency, TF over GST control)"
same,binding signal,HSF1,"1.84 fold enrichment (6-mer frequency, TF over GST control)"
same,binding signal,SPIC,"1.28 fold enrichment (6-mer frequency, TF over GST control)"
same,binding signal,ELF4,"1.28 fold enrichment (6-mer frequency, TF over GST control)"
same,binding signal,ELK4,"1.15 fold enrichment (6-mer frequency, TF over GST control)"
same,binding signal,ETV2,"1.25 fold enrichment (6-mer frequency, TF over GST control)"
same,binding signal,ELF3,"1.2 fold enrichment (6-mer frequency, TF over GST control)"
same,binding signal,CRX,"1.15 fold enrichment (6-mer frequency, TF over GST control)"
same,binding signal,ETV1,"1.33 fold enrichment (6-mer frequency, TF over GST control)"
same,binding signal,ERF,"1.24 fold enrichment (6-mer frequency, TF over GST control)"
same,binding signal,ETV3L,"1.33 fold enrichment (6-mer frequency, TF over GST control)"
same,binding signal,ETS2,"1.28 fold enrichment (6-mer frequency, TF over GST control)"
same,binding signal,SPDEF,"1.21 fold enrichment (6-mer frequency, TF over GST control)"
same,binding signal,ETV7,"1.38 fold enrichment (6-mer frequency, TF over GST control)"
same,binding signal,ELF5,"1.31 fold enrichment (6-mer frequency, TF over GST control)"
same,binding signal,ETV3,"1.24 fold enrichment (6-mer frequency, TF over GST control)"
same,binding signal,ETV6,"1.28 fold enrichment (6-mer frequency, TF over GST control)"
